Drawing on PMC12136788, this text covers binding signal for 15 molecules.

Whole data set: some 24,000 sequences, median “enrichment r” near 0.99, cut for the highest 2% near 3.7. These entries were drawn from the full list.

To fix the notation:
T1: UNK ZnF1-3 (human, UniProt Q9C0B0 31-174)
T1 sequence: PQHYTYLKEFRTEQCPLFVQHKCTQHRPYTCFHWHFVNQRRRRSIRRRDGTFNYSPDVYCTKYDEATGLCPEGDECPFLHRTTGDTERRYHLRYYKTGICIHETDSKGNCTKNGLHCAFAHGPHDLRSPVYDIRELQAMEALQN

B1: chrX:148369326:148369327:+_ENSMUSG00000025261_ENSMUST00000112622|mus_hu|FALSE|FALSE (ssRNA)
RNA: GGGAGUUCUACAGUCCGACGAUCCUUGUCUCGCAUUGAAUCAUUAGCUGUGCACAUCAACACAUUCCAAGCACAAAUUAAGAAAUGCAAACAGAACAAAAAAAUAUAUAUAUAUAUAAUUUUUUCCCCUAUCCAAAGGUUUCACAACAGAGGAUUGAGCAUCA
B2: 52112337_52131274_754_3pUTR_ENSMUSG00000022637_ENSMUST00000114471|mouse|control|control (ssRNA)
RNA: GGGAGUUCUACAGUCCGACGAUCAUCAAUGGUUGACUUCAGAGCCAUUGCUUCCAGGCCAGAGCUGAUCUGAUGGACCUCAUGCAGGCACUGUCUGAAGACUUUCCAUGGUACAAUAGUUUUGUCUCCAAAAAACUUCCUCCACAACAGAGGAUUGAGCAUCA
B3: chr18:56819859:56819860:+_ENSG00000166562_ENST00000588875|hu_mus|FALSE|FALSE (ssRNA)
RNA: GGGAGUUCUACAGUCCGACGAUCAACCUUGAUUACUCUGUGAACUAUCGGAAUGUCUCUUCCUUCAACCUUAAAAACAACUAUUUCACCAGCUCUGAUGGGGUCCUCCCGGAAAUUCGUGAGGAACAGCAGAUCUCCUCUGUGCAACAGAGGAUUGAGCAUCA
B4: 224577001_224577121_2655_3pUTR_ENSG00000162923_ENST00000295024|human|control|control (ssRNA)
RNA: GGGAGUUCUACAGUCCGACGAUCCGGGCAAGGCUAGAAUCCAUGAACCAAGCUGCAAAGAUCUCAAGCUAAAUAAGGCGGAAAGAUUUGGAGAAACAAAAGAAGGAAAUUCUUUCCUAUCCAAUGUAUACUCUUCAGACUAAUCAACAGAGGAUUGAGCAUCA
B5: chr2:62099399:62099400:-_ENSG00000115484_ENST00000544079|hu_hu|FALSE|FALSE (ssRNA)
RNA: GGGAGUUCUACAGUCCGACGAUCGUAGGAUUCCAUACCACUCAGUGUUCGUGAAUAUUCAGUUAAUCGUAGGGCCAACUCUAUUUCUGGAGCACCACCUCCUGCAAUAAGAGCCCUCUUCUUCACUAAACAACGAAUAACACACAACAGAGGAUUGAGCAUCA
B6: chr13:30086970:30086971:-_ENSG00000139514_ENST00000380752|hu_mus|FALSE|FALSE (ssRNA)
RNA: GGGAGUUCUACAGUCCGACGAUCAGGCCCUGUGUAGGCUGGGGAAGUGUGCUACCACUAGGCUACACGCCUGUCCAGCCCCACUAACUCUUCCAUUCUCAAGAAUCUUCCAAAGCAGAGGAAAGACAGGGCCAUCAGUCUACCCAACAGAGGAUUGAGCAUCA
B7: 101904251_101904371_108_5pUTR_ENSMUSG00000058655_ENSMUST00000169681|mouse|control|control (ssRNA)
RNA: GGGAGUUCUACAGUCCGACGAUCGGAGAGAGAACGCAAAGGACCCGGAUGAGGCAGUCACGUGAUUAUAGCGGGCGCGACGGGCUUGGAGACGUGAAACCAGGAGGGGGCGGGGAGCCGAGGACGGAGGCAGAAGGCGGGGCGCAACAGAGGAUUGAGCAUCA
B8: 125499526_125499646_756_3pUTR_ENSMUSG00000091337_ENSMUST00000164756|mouse|control|control (ssRNA)
RNA: GGGAGUUCUACAGUCCGACGAUCCUGUGAGACCAAAGAGGAACGAUUUGGUCUUUUUCUCCUCGCGAUUCUCAGGUUUAACACUCCUCCUUCCUCGAUUCUCCUUUUCCACAAUGCAUGGUCAUUCACUGUCCCGUCUUCUAUCAACAGAGGAUUGAGCAUCA
B9: 19967392_19969057_911_3pUTR_ENSMUSG00000002428_ENSMUST00000002502|mouse|control|control (ssRNA)
RNA: GGGAGUUCUACAGUCCGACGAUCUCCCAGAAUGGUGGUAGUUCUUUACUGUUCUCUCGUGCGAUCAUCCAAGCUAGAGCUUGUUUUUGGUGUGGAAGCAACGGUGUUUCAAUAGCCUCAGCUGGUUCCAUUUCAACAGUUCUACAACAGAGGAUUGAGCAUCA
B10: chrX:21990627:21990628:+_ENSG00000102172_ENST00000404933|hu_hu|FALSE|FALSE (ssRNA)
RNA: GGGAGUUCUACAGUCCGACGAUCCACCCGCCCAGUACUGUCCUGACUCAAUUCUUUCAUUCUUUCCUCUACUUUGUUCAAAAUACUGUCGAUCUCUUCUUUGCCUUGCGCAUCACCAUCAUAACUCUGAAGGUCCAGCAACACCAACAGAGGAUUGAGCAUCA
B11: chr14:102516957:102516958:+_ENSG00000197102_ENST00000360184|hu_mus|motif|central (ssRNA)
RNA: GGGAGUUCUACAGUCCGACGAUCCCAUCAACCCUUCCACACCGUUAAGGAUGAAUGAAGGUUAAAUAUUGGGAGUUUCCGGUUCCAGAAAGAGGACUGGAGAAAAGUCUAGCUUUACUCAGUGCACAGAACGGCAACUCCACGCAACAGAGGAUUGAGCAUCA
B12: chr18:67943652:67943653:+_ENSMUSG00000079614_ENSMUST00000025421|mus_hu|FALSE|FALSE (ssRNA)
RNA: GGGAGUUCUACAGUCCGACGAUCAGUUGUCCUUUUAACCCAGUGGCUCUGUCCUCGCAGUUUAUCAUUUGAUUCUCCUACUAUUUCUUCCCAUACAGCAGCUGUUCGGUCAAAAGAACAGGAAGCCAAAACCUGCCCAAAUUCCAACAGAGGAUUGAGCAUCA
B13: chrX:20185780:20185781:-_ENSG00000177189_ENST00000379565|hu_mus|motif|central (ssRNA)
RNA: GGGAGUUCUACAGUCCGACGAUCUUUGGUUAUAGUAAACAGGACAGCGCUGGCCUCUCGCUCUGAGAAAAACUUCUGUCGGAGAAUCUUAUCCAGCAAUUCACCUCCUUUCAUAAGUUCUGUUACUACAUACACAUAUUUUCCCAACAGAGGAUUGAGCAUCA
B14: chr11:77843920:77843921:+_ENSMUSG00000037791_ENSMUST00000049167|mus_hu|motif|central (ssRNA)
RNA: GGGAGUUCUACAGUCCGACGAUCUUUUUUAUAUACAGAAUACAGGAAAGUUUCUGUAAAGUCUAAAACAUUACAAUUACGGUGUACAUUGGUACUGGUUGUGGGGGUGGGAGGAGAGGAGGGAACCAGGGGCAGGAGGAAGAGCAACAGAGGAUUGAGCAUCA
B15: chr1:167252050:167252051:+_ENSMUSG00000040836_ENSMUST00000111450|mus_mus|motif|central (ssRNA)
RNA: GGGAGUUCUACAGUCCGACGAUCGGAUACCAUUGAAGACAAGAGCCACAUGGUGGCUUCCCUUUCACAUCCACCAUCUCGGGUCCUCCUGAUGCCCCAGCCACAUCUCCAUCUGCUUCUAACGUGUGCUUUCGAAGCCUCGUUCAACAGAGGAUUGAGCAUCA

The target in this experiment is T1, UNK ZnF1-3. As to the kind of experiment: nsRBNS (natural sequence RNA bind-n-seq); RBNS binding buffer (assumed for nsRBNS): 25 mM Tris pH 7.5, 150 mM KCl, 3 mM MgCl2, 0.01% Triton X-100, 500 ug/ml BSA, 20 U/ml SUPERase-In, 4 C; UNK is unkempt and MSI1 is Musashi-1; names of the RNAs are library labels; protein concentration not given here; high values mean tight binding.
For B1, the binding signal came to 0.406 enrichment R.
B2 showed a binding signal of 0.85 enrichment R.
In turn, B3 yielded a binding signal of 0.758 enrichment R.
The molecule B4 yielded a binding signal of 1.48 enrichment R.
Regarding B5, the binding signal was found to be 1.13 enrichment R.
To B6 belongs 1.02 enrichment R; to B7, 3.03 enrichment R; to B8, 0.473 enrichment R.
For the molecule B9, the binding signal was 0.75 enrichment R.
Then B10, with 0.997 enrichment R; and B11, with 1.11 enrichment R.
In turn, B12 came in with a binding signal of 1.28 enrichment R.
To B13 belongs 0.794 enrichment R; to B14, 1.66 enrichment R; to B15, 0.721 enrichment R.
